The assay addresses ADD2. Nature of the assay: pooled miR-30 sensor sort-seq; sequence = guide strand. The note with it: shRNA.
As for TTTCTGTCTTCTTAGTACCTTC, the sensor-assay potency score (higher = more potent) is -0.453. To TTGCTTGTTTCTGTCTTCTTAG belongs -0.81. As to TTTAGTTTTGAAGTGCCTGAGA, the sensor-assay potency score (higher = more potent) was -0.472. On to TCGGTAGACACTGCTGATCTTG, for which the sensor-assay potency score (higher = more potent) was -0.972.

For the sequence TAAATGTAGAGATAGCTCCATC, the sensor-assay potency score (higher = more potent) is -0.556. For TTAGAGGTATCAACATCCGTGT the value was -0.242; for TGACTTCACATCTTGTCGGTTT, -0.214; for TTCTAGTTTCTTCCTCTCCACC, -1.02.

As to TCTGTTGTTTTGATCCTCCTTA, the sensor-assay potency score (higher = more potent) was determined as 0.276. For TTGTCTCTGCCTCCTTCGCTGG the value was -1.43; for TCAAGTTCTAGTTTCTTCCTCT, 0.727.

In the case of TTCCTCTCCACCTCTTTCTTGT, the sensor-assay potency score (higher = more potent) is -0.367. For TTTGTCTCTGCCTCCTTCGCTG the value was -0.0606; for TTGTTCTCGAATCTTGTTCCTC, -0.198; for TTTGGTATCCTCGTCTCCCTTG, -0.18. For TTGACCTCTGATTTAGTCTGAG the value was 0.252; for TTAAATGTAGAGATAGCTCCAT, 0.598.
Further: reference of the scale not given here.
